The campaign covered roughly 5,500 compounds. About 2,000 (36%) were called active. Roughly 18% stayed inconclusive and do not appear here. The list shows a part of the results. A number with no mark means an inactive call. No stated cut-off is given here; in the data, active means normalized growth mostly below about 0.91 (no sharp cut-off); inconclusive means no clear call, values can overlap the other calls; inactive means mostly above about 0.92.
Assay: chemical genetic growth profiling, strain panel (AID 1159580);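 further: tested at 20 µM; growth read once vehicle control cultures reached saturation at 30 °C; 1 = growth at the plate median or of vehicle wells; lower values mean less growth of the strain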
Conditions: S. cerevisiae deletion strains, growth OD

For C#C[C@]1(OC(C)=O)CCC2C3CCC4=C/C(=N\O)CCC4C3CC[C@@]21CC (stereo not given in full), the normalized growth (locus YAL021C, strain ccr4, active compounds read low) was 0.823 (active), the normalized growth (locus YAL026C, strain drs2, active compounds read low) was 0.921 and the normalized growth (locus YAL030W, strain snc1, active compounds read low) was 0.582 (active). The normalized growth (locus YBL061C, strain skt5, active compounds read low) was 0.514 (active), the normalized growth (locus YBR009C, strain hhf1, active compounds read low) was 0.403 (active) and the normalized growth (locus YBR023C, strain chs3, active compounds read low) was 0.612 (active). The normalized growth (locus YBR171W, strain sec66, active compounds read low) was 0.944, the normalized growth (locus YBR231C, strain swc5, active compounds read low) was 0.333 (active) and the normalized growth (locus YBR279W, strain paf1, active compounds read low) was 0.879 (active). The normalized growth (locus YCL011C, strain gbp2, active compounds read low) was 0.476 (active), the normalized growth (locus YCL016C, strain dcc1, active compounds read low) was 0.77 (active) and the normalized growth (locus YCL061C, strain MRC1, active compounds read low) was 0.94. For the same molecule, the normalized growth (locus YCL069W, strain vba3, active compounds read low) was 0.984, the normalized growth (locus YCR088W, strain abp1, active compounds read low) was 0.898 (active) and the normalized growth (locus YDL005C, strain med2, active compounds read low) was 0.41 (active). For the same molecule, the normalized growth (locus YDL040C, strain nat1, active compounds read low) was 0.726 (active), the normalized growth (locus YDR001C, strain nth1, active compounds read low) was 0.998 and the normalized growth (locus YDR069C, strain doa4, active compounds read low) was 0.367 (active). For the same molecule, the normalized growth (locus YDR137W, strain rgp1, active compounds read low) was 0.242 (active), the normalized growth (locus YDR159W, strain sac3, active compounds read low) was 0.267 (active) and the normalized growth (locus YDR195W, strain ref2) was 0.269 (active). The normalized growth (locus YDR297W, strain sur2, active compounds read low) was 0.716 (active), the normalized growth (locus YDR334W, strain swr1, active compounds read low) was 1 and the normalized growth (locus YDR335W, strain msn5, active compounds read low) was 0.866 (active). For the same molecule, the normalized growth (locus YDR392W, strain spt3, active compounds read low) was 0.193 (active), the normalized growth (locus YEL003W, strain gim4, active compounds read low) was 0.759 (active) and the normalized growth (locus YEL037C, strain rad23, active compounds read low) was 0.993. The normalized growth (locus YEL061C, strain CIN8 (second series), active compounds read low) was 0.996, the normalized growth (locus YER015W, strain faa2, active compounds read low) was 0.918 (active) and the normalized growth (locus YER016W, strain bim1, active compounds read low) was 0.599 (active). For the same molecule, the normalized growth (locus YER111C, strain swi4, active compounds read low) was 1.01, the normalized growth (locus YER155C, strain BEM2 (second series), active compounds read low) was 0.737 (active) and the normalized growth (locus YFR010W, strain ubp6, active compounds read low) was 0.761 (active). The normalized growth (locus YGL167C, strain pmr1, active compounds read low) was 0.682 (active), the normalized growth (locus YGL173C, strain kem1, active compounds read low) was 0.817 (active) and the normalized growth (locus YGL227W, strain vid30, active compounds read low) was 0.97. The normalized growth (locus YGL240W, strain doc1, active compounds read low) was 0.782 (active), the normalized growth (locus YGL253W, strain hxk2, active compounds read low) was 0.71 (active) and the normalized growth (locus YHR013C, strain ard1, active compounds read low) was 0.315 (active). For the same molecule, the normalized growth (locus YHR027C, strain rpn1, active compounds read low) was 0.725 (active), the normalized growth (locus YHR030C, strain SLT2, active compounds read low) was 0.671 (active) and the normalized growth (locus YHR079C, strain IRE1, active compounds read low) was 0.707 (active). For the same molecule, the normalized growth (locus YHR142W, strain chs7, active compounds read low) was 0.776 (active), the normalized growth (locus YJL092W, strain hpr5, active compounds read low) was 0.941 and the normalized growth (locus YJL095W, strain BCK1 (second series), active compounds read low) was 0.503 (active). The normalized growth (locus YJL095W, strain BCK1, active compounds read low) was 0.605 (active), the normalized growth (locus YJL115W, strain asf1, active compounds read low) was 1.01 and the normalized growth (locus YJL129C, strain trk1, active compounds read low) was 0.56 (active). For the same molecule, the normalized growth (locus YJL154C, strain vps35, active compounds read low) was 0.994, the normalized growth (locus YJL164C, strain tpk1, active compounds read low) was 0.469 (active) and the normalized growth (locus YJL166W, strain qcr8, active compounds read low) was 0.344 (active). For the same molecule, the normalized growth (locus YJL187C, strain SWE1, active compounds read low) was 0.582 (active), the normalized growth (locus YJR066W, strain TOR1, active compounds read low) was 0.863 and the normalized growth (locus YKL160W, strain elf1, active compounds read low) was 0.495 (active). For the same molecule, the normalized growth (locus YKR026C, strain gcn3, active compounds read low) was 0.99, the normalized growth (locus YKR091W, strain srl3, active compounds read low) was 0.941 and the normalized growth (locus YLL001W, strain dnm1, active compounds read low) was 0.826 (active). The normalized growth (locus YLL026W, active compounds read low) was 0.461 (active), the normalized growth (locus YLL041C, strain sdh2, active compounds read low) was 0.775 (active) and the normalized growth (locus YLR027C, strain aat2, active compounds read low) was 0.513 (active). For the same molecule, the normalized growth (locus YLR113W, strain HOG1, active compounds read low) was 0.305 (active), the normalized growth (locus YLR221C, strain rsa3, active compounds read low) was 0.638 (active) and the normalized growth (locus YLR258W, strain gsy2, active compounds read low) was 0.495 (active). For the same molecule, the normalized growth (locus YLR262C, strain YPT6 (second series), active compounds read low) was 0.18 (active), the normalized growth (locus YLR320W, strain mms22, active compounds read low) was 0.558 (active) and the normalized growth (locus YLR342W, strain FKS1, active compounds read low) was 0.518 (active). The normalized growth (locus YLR357W, strain rsc2, active compounds read low) was 0.937, the normalized growth (locus YLR370C, strain arc18, active compounds read low) was 0.785 (active) and the normalized growth (locus YLR384C, strain iki3, active compounds read low) was 1.01. The normalized growth (locus YML120C, strain ndi1, active compounds read low) was 0.471 (active), the normalized growth (locus YMR058W, strain fet3, active compounds read low) was 0.89 (active) and the normalized growth (locus YMR125W, strain sto1, active compounds read low) was 0.884 (active). For the same molecule, the normalized growth (locus YMR129W, active compounds read low) was 0.986, the normalized growth (locus YMR205C, strain PFK2, active compounds read low) was 0.358 (active) and the normalized growth (locus YMR231W, strain pep5, active compounds read low) was 0.45 (active). The normalized growth (locus YNL071W, strain lat1, active compounds read low) was 0.476 (active), the normalized growth (locus YNL183C, strain NPR1, active compounds read low) was 0.84 and the normalized growth (locus YNL209W, strain ssb2, active compounds read low) was 0.846 (active). For the same molecule, the normalized growth (locus YNL248C, strain rpa49, active compounds read low) was 0.996, the normalized growth (locus YNL322C, strain KRE1 (second series), active compounds read low) was 1.01 and the normalized growth (locus YNR049C, strain mso1, active compounds read low) was 0.987. For the same molecule, the normalized growth (locus YOR001W, strain rrp6, active compounds read low) was 0.767 (active), the normalized growth (locus YOR070C, strain gyp1, active compounds read low) was 0.394 (active) and the normalized growth (locus YOR080W, strain dia2, active compounds read low) was 0.917. The normalized growth (locus YOR083W, strain WHI5, active compounds read low) was 0.619 (active), the normalized growth (locus YOR106W, strain vam3, active compounds read low) was 0.281 (active) and the normalized growth (locus YOR231W, strain MKK1, active compounds read low) was 0.673 (active). The normalized growth (locus YOR265W, strain rbl2, active compounds read low) was 0.668 (active), the normalized growth (locus YOR270C, strain vph1, active compounds read low) was 0.512 (active) and the normalized growth (locus YOR290C, strain snf2, active compounds read low) was 0.563 (active). For the same molecule, the normalized growth (locus YPL051W, strain arl3, active compounds read low) was 0.456 (active), the normalized growth (locus YPL078C, strain atp4, active compounds read low) was 0.835 (active) and the normalized growth (locus YPL106C, strain sse1, active compounds read low) was 0.824 (active). The normalized growth (locus YPL240C, strain hsp82, active compounds read low) was 0.604 (active) and the normalized growth (locus YPL256C, strain CLN2, active compounds read low) was 0.752 (active).

Reference: PubChem BioAssay AID1159580 (chemical genetic matrix, 2015)
